Screening results: PubChem, National Center for Advancing Translational Sciences (NCATS)
Most compounds without a hit are left out; they make up all but 2.4% or so of the library.
Pol iota inh: DNA polymerase iota (human) inhibition; 390,000 tested, 1% active; Pol iota fluorescent replication assay, 10 min; Potency, µM (series often up to 115 µM), hits mostly inhibitors; Q9UNA4
Target sequence (Q9UNA4 whole entry, looked up): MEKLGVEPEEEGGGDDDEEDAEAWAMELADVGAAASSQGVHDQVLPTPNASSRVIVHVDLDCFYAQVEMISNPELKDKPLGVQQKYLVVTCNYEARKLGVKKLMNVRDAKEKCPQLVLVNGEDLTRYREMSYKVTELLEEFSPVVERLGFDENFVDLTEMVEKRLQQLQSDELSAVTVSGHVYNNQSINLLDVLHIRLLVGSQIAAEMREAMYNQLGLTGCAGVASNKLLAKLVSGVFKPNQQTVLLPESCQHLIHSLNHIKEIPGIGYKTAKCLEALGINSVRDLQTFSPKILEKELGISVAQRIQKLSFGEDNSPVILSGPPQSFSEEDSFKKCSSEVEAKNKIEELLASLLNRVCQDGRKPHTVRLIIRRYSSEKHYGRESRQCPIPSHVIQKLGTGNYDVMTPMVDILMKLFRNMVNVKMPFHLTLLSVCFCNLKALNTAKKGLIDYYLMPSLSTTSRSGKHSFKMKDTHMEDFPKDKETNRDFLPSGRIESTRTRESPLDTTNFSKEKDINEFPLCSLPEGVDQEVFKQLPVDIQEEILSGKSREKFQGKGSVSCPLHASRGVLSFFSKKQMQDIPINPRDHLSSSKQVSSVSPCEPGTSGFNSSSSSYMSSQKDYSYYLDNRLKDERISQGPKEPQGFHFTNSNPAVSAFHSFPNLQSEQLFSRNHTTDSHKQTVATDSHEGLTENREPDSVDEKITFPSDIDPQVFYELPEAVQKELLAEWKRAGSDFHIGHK
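Pol iota at 10 nM preincubated 15 min with compounds at room temperature; reaction started with fluorescent substrate, 50 nM final. Fluorescence read kinetically at 0 and 10 min; buffer-only wells as negative control.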
APE1 inh: inhibitors of human APE1 endonuclease | 350,000 tested, 0.35% active | P27695 | Potency, µM (highest dose often 65.8 µM), hits mostly inhibitors | recombinant APE1, TAMRA/BHQ-2 abasic DNA cleavage fluorescence; also: nearly all actives have a fitted effect of over 55% in size
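Compound pre-exposure to 0.75 nM APE1, 15 min at ambient temperature. Reaction initiated with 50 nM TAMRA/BHQ-2 THF substrate, read immediately in kinetic mode, 525 nm excitation, 598 nm emission.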
Pol beta inh: DNA polymerase beta (human) inhibition. Potency, µM (titrated, usually from 114 µM), actives largely listed as inhibitors. 340,000 tested, 1.3% active. P06746. Pol beta primer extension/strand displacement, fluorescence kinetic
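Curves were derived by four-parameter Hill fits of normalized qHTS data. The kinetic fluorescent primer-extension read was taken at 0 and 10 min after 50 nM substrate, following a 15 min room-temperature preincubation of 10 nM enzyme with compounds.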
GLS inh: glutaminase GLS (human) inhibition; AID 624170; 410,000 tested, 0.21% active; Potency, µM (highest dose often 45.5 µM), hits mostly inhibitors; GLS enzymatic activity, qHTS titration
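Assay buffer: 45 mM KH2PO4 pH 8.2, 0.02% Tween-20. hKGA acts on L-glutamine (1 mM solution added); product glutamate is reported by an oxidase/peroxidase Amplex Red coupling, with fluorescence taken at baseline and 30 min.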
Pol eta inh: blocks human DNA polymerase eta activity. Q9Y253. recombinant Pol eta, fluorescent DNA replication assay. Potency, µM (doses to about 114 µM), most hits filed as inhibitors. 390,000 tested, 1.2% active. AID 588591
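Fluorescent replication assay: 50 nM final substrate added after a 15 min room-temperature compound preincubation with 10 nM enzyme. Signal taken at 0 min and again at 10 min.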
POLK inh: DNA polymerase kappa (human) inhibition; AID 588579; purified Pol kappa, fluorescent DNA synthesis assay, 10 min; Potency, µM (top dose mostly 107 µM), hits mostly inhibitors; 400,000 tested, 0.53% active
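10 nM Pol kappa was preincubated with compounds for 15 min at room temperature. Reaction started with 50 nM (final) substrate. Fluorescence read kinetically at 0 and 10 min.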
Large screens that a line does not name were inactive; ! = not active in a repeat. Calls follow the shape of the dose curve; as a rule, active = well fitted curve in the direction sought with a large enough effect; inconclusive = small, poorly fitted or top-dose-only effect, or another doubt; inactive = no such curve, though single readings can be large; an effect the other way counts as inactive or inconclusive.

COc1cccc(-c2nnc(NC(=O)Cc3cccs3)s2)c1	APE1 inh inconclusive, Pol beta inh 20µM, Pol eta inh inconclusive
Cc1cnc(C(=O)Nc2ccc(C)c(S(=O)(=O)N(C)C)c2)cn1	none
COc1cc(N=Nc2c(O)c3ccccc3[nH]c2=O)c(OC)cc1N=Nc1ccccc1	APE1 inh inconclusive, Pol beta inh inconclusive
CCn1c(SCC(=O)c2ccc(CNC(C)=O)o2)nnc1-c1cccs1	Pol iota inh inconclusive, Pol beta inh 44.7µM, Pol eta inh inconclusive
CC(c1ccccc1)N1C(=O)c2cccnc2C1=O (stereo unspecified)	none
O=C(c1ccc(-c2cccc([N+](=O)[O-])c2)o1)N1CCN(c2ccc([N+](=O)[O-])cc2)CC1	none (no result: Pol beta inh)
COc1ccc(CNc2ncnc3c2nnn3C)cc1	none (no result: APE1 inh)
O=C(CN1C(=O)c2ccccc2S1(=O)=O)NCc1ccccc1Cl	none
O=C(CN1C(=O)c2ccccc2S1(=O)=O)Nc1ncccn1	none (no result: Pol beta inh)
Cc1ccc(NC2=C(NCCO)C(=O)c3ccccc3C2=O)cc1	Pol iota inh 20µM, APE1 inh inconclusive
Cc1cc2oc(C(=O)Nc3ccc(S(=O)(=O)Nc4onc(C)c4C)cc3)cc(=O)c2cc1C	Pol iota inh inconclusive, Pol eta inh 79.4µM (no result: APE1 inh)
CCc1ccccc1NC(=O)CSC1=C(C#N)C(c2ccc3c(c2)OCO3)C2=C(CCCC2=O)N1 (stereo unspecified)	Pol beta inh 22.4µM
CCOc1ccc(C(=O)c2ccc(OCC)c(N)c2)cc1N	none
CC(=C\c1ccccc1)/C=C1/SC(=S)N(C(C(=O)O)C(C)C)C1=O (stereo unspecified)	Pol iota inh inconclusive, Pol beta inh 89.1µM, Pol eta inh 89.1µM
COc1ccc(N2Cc3cccc(C(=O)N4CCOCC4)c3C2=O)cc1	none
Nc1ccc2nn(-c3cc([N+](=O)[O-])ccc3O)nc2c1	Pol eta inh 45µM
S=c1[nH]nc(-c2ccccn2)n1/N=C/c1ccccc1	none
CC[C@@]1(O)C[C@H](O[C@H]2C[C@@H](N(C)C)[C@@H](O[C@H]3C[C@@H](O)[C@@H](O[C@H]4CCC(=O)[C@@H](C)O4)[C@@H](C)O3)[C@@H](C)O2)c2c(cc3c(c2O)C(=O)c2c(O)cccc2C3=O)[C@H]1C(=O)OC	POLK inh 4.5µM (no result: Pol iota inh, APE1 inh, Pol beta inh, Pol eta inh)
COCCNS(=O)(=O)c1ccc2c(c1)oc(=O)c1cc(S(=O)(=O)NCCOC)ccc12	none (no result: Pol iota inh, GLS inh, Pol eta inh, POLK inh)
CC(C)NC(=O)c1cc(-c2ccco2)nn1-c1ccc(Cl)cc1	Pol iota inh 50µM, Pol beta inh 40µM, Pol eta inh inconclusive, POLK inh inconclusive
Cc1cc(C(=O)NC2CCCc3c2cnn3-c2ccc(C(C)(C)C)cc2)nn1C (stereo unspecified)	Pol beta inh inconclusive
Cc1nc2ccccc2c(=O)n1/N=C/c1c(O)ccc2oc3c(c12)CCCC3	Pol iota inh 89µM
Cc1ccc(C2=NN=C(NC(=O)CSc3nc(C)cc(C)n3)SC2)cc1	none (no result: Pol iota inh, GLS inh, Pol eta inh, POLK inh)
O=C1CC(=O)CC(c2ccco2)C1	Pol iota inh inconclusive, APE1 inh inconclusive, Pol beta inh inconclusive, Pol eta inh 18µM, POLK inh inconclusive
O=C(Cc1ccc(-n2cccc2)cc1)N1CCc2ccccc21	Pol iota inh inconclusive, Pol beta inh 22µM, Pol eta inh inconclusive
CCOC(=O)c1nn(-c2ccccc2)c(=O)c2c(N)scc12	Pol iota inh inconclusive, GLS inh inconclusive, Pol eta inh inconclusive
Cc1c(C(=O)NC(C)C)oc2c1-c1[nH]ncc1CC2	Pol iota inh 25µM
CCc1ccc2c(O)c3c(cc2c1C(=O)OC)C(=O)c1c(O)ccc(O)c1C3=O	APE1 inh inconclusive, POLK inh 7.9µM (no result: Pol iota inh, Pol beta inh, GLS inh, Pol eta inh)
Cc1cc(-c2ccc(N=Nc3ccc4c(S(=O)(=O)O)cc(S(=O)(=O)O)c(N)c4c3O)c(C)c2)ccc1N=Nc1ccc2c(S(=O)(=O)O)cc(S(=O)(=O)O)c(N)c2c1O	APE1 inh 2.5µM, GLS inh 14µM!, POLK inh 1.3µM (no result: Pol iota inh, Pol beta inh, Pol eta inh)
O=C(O)c1ccc(S(=O)(=O)N(CCc2ccccc2)Cc2ccc(Cl)cc2)cc1	Pol beta inh 50.1µM
O=C(N/C(=C\c1ccco1)C(=O)N1CCCC1)c1ccccc1	none
O=C1Nc2ccc(S(=O)(=O)NCc3ccccn3)c3cccc1c23	Pol iota inh 50µM, Pol eta inh 20µM, POLK inh inconclusive
COc1ccc2c(c1)c(=O)c(C(=O)c1ccc(Cl)cc1)cn2CC(=O)Nc1ccc2c(c1)OCO2	Pol beta inh inconclusive (no result: APE1 inh)
CCOC(=O)CNC(=O)C(CO)NC(=O)OCc1ccccc1 (stereo unspecified)	none
O=C(O)c1ccc(Cl)c(S(=O)(=O)NCC2CCCO2)c1 (stereo unspecified)	GLS inh 10µM
C=C1c2cccc(O)c2C(O)=C2C(=O)[C@]3(O)C(O)=C(C(N)=O)C(=O)C(N(C)C)C3C(O)C12 (stereo partly specified)	APE1 inh 4µM, POLK inh 4µM (no result: Pol iota inh, Pol beta inh, GLS inh, Pol eta inh)
Fc1ccc(Br)cc1C1C=C(c2ccc(Br)s2)Nc2ncnn21 (stereo unspecified)	Pol iota inh inconclusive, Pol beta inh 10µM, Pol eta inh 28µM
NC(=O)C1CCN(C(=O)CN(C2CCCCC2)S(=O)(=O)c2ccc(F)cc2)CC1	none
O=C(NC1CCCCC1)c1c2c(nc3ccccc13)CCC2	Pol iota inh 79.4µM, Pol beta inh 20µM, Pol eta inh inconclusive
O=c1cc(-c2ccccc2)[nH]c2[nH]n(-c3ccccc3)c(=O)c12	Pol iota inh inconclusive, GLS inh inconclusive
O=C(CC1(O)C(=O)N(CCc2ccccc2)c2ccc(Br)cc21)c1ccccc1 (stereo unspecified)	Pol iota inh 89.1µM, Pol eta inh inconclusive (no result: APE1 inh)
CCc1cccc(NC(=O)CCc2nc3sc4c(c3c(=O)[nH]2)CCCC4)c1	Pol iota inh 17.8µM, Pol eta inh 31.6µM, POLK inh inconclusive (no result: Pol beta inh)
O=C(CCCN1C(=O)/C(=C/c2cccs2)SC1=S)Nc1cc([N+](=O)[O-])ccc1O	none
O=C(O)c1cc(N/N=C/c2ccc3c(c2)OCCO3)ccc1Cl	Pol iota inh inconclusive, Pol beta inh inconclusive, GLS inh inconclusive, Pol eta inh 25µM, POLK inh inconclusive
COc1ccc(N(Cc2cc(=O)[nH]c3ccccc23)C(=O)CCl)cc1	Pol eta inh 35µM
COc1ccc(N(Cc2nnc3n2CCCCC3)C(=O)Nc2ccccc2)cc1	Pol beta inh inconclusive
Cc1ccc2c(cnn2C(=O)CCC(=O)NCc2ccccc2Cl)c1	Pol iota inh inconclusive
CC(=O)OCC1=C(C(=O)O)N2C(=O)[C@@H](NC(=O)Cc3ccccc3)[C@H]2SC1	Pol iota inh inconclusive, Pol eta inh inconclusive (no result: APE1 inh, Pol beta inh)
Cc1c(NC(=O)CSc2nnc(COc3ccccc3)n2-c2ccccc2)c(=O)n(-c2ccccc2)n1C	none
Cc1ccc(NC(=O)CCNS(=O)(=O)c2ccc3c(c2)CCC(=O)N3)cc1F	Pol iota inh inconclusive
CN(C)c1ccc(/C=C/c2sc3ccccc3[n+]2Cc2ccccc2)cc1	Pol iota inh 79µM, POLK inh inconclusive (no result: APE1 inh, Pol beta inh, GLS inh, Pol eta inh)
